Sfp PPTase inh: inhibitors of Bacillus subtilis Sfp phosphopantetheinyl transferase | actives 3.5% (n = 310,000) | Biochemical Sfp PPTase activity, qHTS | Q9F4F7 | Potency, µM, usual class: inhibitors;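 note: the enzyme is Sfp with the accession as filed and its product quenches rhodamine fluorescence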
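Fluorescence-quenching assay with 15 nM Sfp, 5 uM rhodamine-CoA and 12.5 uM BHQ-2-labelled ybbR peptide in pH 7.6 Hepes/MgCl2 buffer. Enzyme was pre-incubated with compound for 15 min at room temperature. Rate was taken from the 30-min fluorescence change (525/598 nm).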
JMJD2A Tudor inh: inhibitors of human JMJD2A Tudor domain. O75164. AlphaScreen JMJD2A-Tudor / H3K4me3 peptide binding. Potency, µM (series often up to 114 µM), actives largely listed as inhibitors. actives 4.4% (n = 390,000). AID 504339; note: nearly all actives have a fitted effect of over 50% in size
HP1b binding inh: HP1-beta chromodomain-methylated histone interaction inhibition; actives 0.56% (n = 390,000); Potency, µM (titrated, usually from 114 µM), hits mostly inhibitors; AlphaScreen HP1-beta / biotin-H3K9me3 peptide binding; note: nearly all actives have a fitted effect of over 70% in size
Target sequence (P83916 whole entry, looked up): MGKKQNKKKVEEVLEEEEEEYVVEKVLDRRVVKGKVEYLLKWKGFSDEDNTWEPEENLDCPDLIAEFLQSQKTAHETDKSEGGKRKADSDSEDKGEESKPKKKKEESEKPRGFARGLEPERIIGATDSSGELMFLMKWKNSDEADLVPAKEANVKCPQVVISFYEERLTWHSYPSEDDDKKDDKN
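AlphaScreen: HP1-beta (50 nM) preformed 30 min with biotin-H3(1-18)K9me3 peptide (50 nM) in PBS pH 7.4, 0.01% Tween-20. Compound added for 30 min at RT, then streptavidin donor/nickel chelate acceptor beads (10 ug/mL) for 30 min.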
G9a inh: G9a (human) methyltransferase inhibition; Potency, µM (doses to about 102 µM), hits mostly inhibitors; actives 8.8% (n = 350,000); AID 504332; G9a H3K9 monomethylation, AlphaScreen, 2 h; note: nearly all actives have a fitted effect of over 75% in size
Target sequence (Q96KQ7 913-1193 limits assumed): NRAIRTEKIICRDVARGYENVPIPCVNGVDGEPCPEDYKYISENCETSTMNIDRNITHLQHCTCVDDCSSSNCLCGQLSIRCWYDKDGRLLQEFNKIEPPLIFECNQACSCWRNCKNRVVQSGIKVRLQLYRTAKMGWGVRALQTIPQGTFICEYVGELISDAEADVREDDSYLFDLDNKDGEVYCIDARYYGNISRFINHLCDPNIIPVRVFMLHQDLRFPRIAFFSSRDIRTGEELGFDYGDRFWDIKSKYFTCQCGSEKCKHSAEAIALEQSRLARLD
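G9a (20 nM) preincubated 15 min RT with compounds, then 500 nM biotinylated H3K9 peptide and 20 uM SAM added; 2 h RT reaction. Monomethyl-H3K9 product detected by AlphaScreen with anti-H3K9me1 antibody, streptavidin donor and anti-rabbit IgG acceptor beads.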
BAZ2B inh: BAZ2B (human) inhibition; Q9UIF8; AlphaScreen BAZ2B-H3K14Ac peptide displacement; Potency, µM (titrated, usually from 114 µM), actives largely listed as inhibitors; actives 4.4% (n = 360,000); AID 504333; note: nearly all actives have a fitted effect of over 60% in size
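Inhibition is scored as reduced AlphaScreen emission. The BAZ2B/b-H3(5-23)K14Ac complex (50 nM each) in PBS pH 7.4, 0.01% Tween-20 meets compound (up to 110 uM) for 30 min at RT before bead addition.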
Numbers stand for hits; i = inactive; ? = inconclusive; nt = no result given; [ ] = dose if it differs, or a comment. Shown are actives, neighbours in structure and some others; about 12% of the full set was active somewhere. Calls come from the whole dose curve; as a rule, active = well fitted curve in the direction sought with a large enough effect; inconclusive = small, poorly fitted or top-dose-only effect, or another doubt; inactive = no such curve, though single readings can be large; an effect the other way counts as inactive or inconclusive.

SMILES	Sfp PPTase inh	JMJD2A Tudor inh	HP1b binding inh	G9a inh	BAZ2B inh
CCCCCn1cnnc1SCC(=O)c1ccc2c(c1)OCO2	nt	i	i	i[12.7 µM]	i
Cc1ccc(NC(=O)Cn2c(=O)c(C(F)(F)F)nc3ccccc32)cc1C	nt	i	i	i	i
CN(C1CCCCC1)S(=O)(=O)Cc1ccccc1	?	i	i	31.6µM	i
O=C1C=C(O)CC(c2ccco2)C1 (stereo not given)	i	56µM	i	?	?
N#Cc1ccc(S(=O)(=O)N2CCC(N3CCCCC3)CC2)cc1	i	i	i	i	i
Cc1ccc(-n2c(=O)c3c4c(sc3n3c(=S)[nH]nc23)CCC4)cc1	i	25µM	i	2.8µM	i
O=C(NCCS(=O)(=O)N1CCN(c2ccccc2)CC1)c1cccc(F)c1	nt	i	i	?	i
COc1ccc(NC(=O)c2cc3cc(OC)ccc3oc2=O)cc1	nt	i	i	nt	nt
S=C(Nc1cccnc1)NC1CCCC1	i	i	i	15.8µM	i
COc1ccc(-c2cc(C(F)(F)F)nc(SCCC(=O)Nc3cc(C)ccc3O)n2)cc1	nt	i	i	i	i
Nc1ccc(-c2nc3ccc(-c4nc5ccc(N)cc5[nH]4)cc3[nH]2)cc1	?	nt	nt	22µM	nt
Cc1nn(CCOc2ccccc2)c(=O)n1-c1c(F)cccc1F	i	i	i	i	i
Fc1ccc([C@@H]2CCNC[C@H]2COc2ccc3c(c2)OCO3)cc1	i	?	?	24µM	?
Clc1ccc(C(c2nnnn2C2CCCC2)N2CCN(c3nc4ccccc4s3)CC2)cc1 (stereo not given)	nt	i	i	nt	nt
CSC1=N/C(=C/c2cccnc2)C(=O)N1Cc1ccc(Cl)cc1	i	i	i	?	i
O=C(/C=C/c1ccccc1)NC(=O)c1ccccc1O	i	?	i	?	79µM
CC(=O)C(Sc1ccc2nnc(-c3ccc(C)cc3)n2n1)C(C)=O	i	?	i	32µM	i
CC(C)[C@H](NC(=O)c1ccccc1)C(=O)O	i	i	i	i	i
COc1ccc(OC)c(CCNC(=O)CS(=O)(=O)Cc2nc(-c3ccccc3Cl)oc2C)c1	i	i	i	i	?
COc1cc(C)c(NC(c2ccccc2)c2ccccc2)cc1OC	i	45µM	?	28µM	40µM
Cc1c(Cc2ccccc2)sc(NC(=O)C(C)(C)C)c1C(N)=O	20µM	i	?	14µM	?
CCCCn1c(=O)n(CC2CCC(C(=O)NCCCOC)CC2)c(=O)c2sccc21 (stereo not given)	nt	i	i	i	i
COC(=O)/C=C1\S/C(=N/NC(=O)c2ccccc2)NC1=O	i	i	i	?	?
O=c1cc(CN2CCCc3ccccc32)nc2sccn12	i	i	i	?	i
Cc1nc2scc(-c3cccs3)c2c(=O)[nH]1	45µM	i	i	?	i
SMILES	Sfp PPTase inh	JMJD2A Tudor inh	HP1b binding inh	G9a inh	BAZ2B inh
O=c1[nH]c2cc3c(cc2cc1C(c1nnnn1C1CCCC1)N1CCCc2ccccc21)OCCO3 (stereo not given)	i	i	i	i	i
Nc1nc(SCC(=O)NCc2ccco2)[nH]c(=O)c1-c1ccccc1	i	i	i	i	i
CC(C(=O)N1CCc2ccccc21)N1CCc2ccccc2C1 (stereo not given)	i	i	i	i	i
O=C1COc2ccc(S(=O)(=O)N3CCc4ccccc43)cc2N1	i	i[11.4 µM]	i	i	i
N#C/C(=C/c1cn(-c2ccccc2)nc1-c1cccc(S(=O)(=O)N2CCCC2)c1)C(=O)NCc1ccco1	i	i	i	50.1µM	i
CCc1ccc2[nH]c(C(=O)Nc3ccc(F)cc3Br)cc2c1	56µM	i	i	45µM	i
Clc1cc2c(c(CSc3nc4ccccc4n4cccc34)c1)OCOC2	i	i	i	45µM	i
O=C1NC2(CCCCC2)NN1c1ccccc1	i	i	i	i	?
CCN(CC)CCC(c1ccc(N(C)C)cc1)c1c(OC)cc(OC)c2c(-c3ccccc3)cc(=O)oc12 (stereo not given)	56µM	22µM	?	?	32µM
CCNC(=S)N/N=C(\C)c1cccc(OC)c1	?	i	i	i	i
Fc1ccc(NCc2nc3ccccc3n2CCOc2ccccc2Cl)cc1	nt	i	i	i	i
CCOC(=O)CN1C(=O)C(O)=C(C(C)=O)C1c1ccc([N+](=O)[O-])cc1 (stereo not given)	i	i	i	?	?
COc1ccc(C(=S)N2CCOCC2)cc1OS(=O)(=O)c1ccccc1[N+](=O)[O-]	i	i	?	3.2µM	i
COc1ccc(N2CCN(C(C)C(=O)N3CCc4ccccc43)CC2)cc1 (stereo not given)	i	?	?	40µM	?
CN(C)CC(C)(C)CNC(=O)C1CCN(Cc2ccccc2O)CC1	i	6.3µM	?	10µM	56µM
Cn1c(=O)c2cc(S(=O)(=O)NC(Cc3ccccc3)C(=O)NCc3ccco3)ccc2n(C)c1=O (stereo not given)	i	i	i	63µM	i
Cc1ccc(C2=Nc3ccccc3SC(c3cccc([N+](=O)[O-])c3)C2)cc1 (stereo not given)	8.9µM	?	i	45µM	22µM
O=C(CCN1C(=O)/C(=C/c2cccs2)SC1=S)N1CCCCC1	i	?	?	10µM	8.9µM
Cn1c(=O)c(C(=O)NCC2CCCO2)c(O)c2ccccc21 (stereo not given)	i	28µM	i	i	i
Cc1cc(C)nc(NN2C(=O)C=CC2=O)n1	14.1µM	?	?	2.82µM	i
CCn1c(C)cc(=S)c2ccccc21	?	i	i	3.2µM	i
CC(=O)Nc1cc(ON=C(C)C)cc([N+](=O)[O-])c1	i	i	i	i	i
CCSc1nc2c(c(=O)[nH]c(=O)n2C)n1CC(O)COc1ccccc1 (stereo not given)	i	i	i	i	nt
CCCCn1c(NC(=O)c2ccccc2)nc2ccccc21	i	i	i	i	i
COC(=O)c1ccccc1NC(=O)c1ccco1	i	i	i	i	i
SMILES	Sfp PPTase inh	JMJD2A Tudor inh	HP1b binding inh	G9a inh	BAZ2B inh
O=C(CSc1ccc(-c2cccc([N+](=O)[O-])c2)nn1)NCc1ccccc1	i	i	i	i	i
COc1cc(-c2nnc(NC(=O)CS(=O)(=O)c3ccc(F)cc3)o2)cc(OC)c1OC	nt	40µM	i	i	56µM
O=C1C(NS(=O)(=O)c2cccs2)=C(N2CCOCC2)C(=O)c2ccccc21	i	?	?	40µM	40µM
COC(=O)c1ccccc1NC(=S)NC(NC(=O)c1ccco1)C(Cl)(Cl)Cl (stereo not given)	i	i	i	2.24µM	i
Cc1cnc(C(=O)OCC(=O)c2cccc3ccccc23)cn1	nt	i	i	45µM	i
Cn1c(=O)[nH]c(=O)c2c1nc(CN1CCOCC1)n2Cc1ccc(F)cc1	i	i	i	i	i
[O-]C1=N/[N+](=C/c2ccccc2)CC1	i	i	i	14µM	i

Source: PubChem (National Center for Advancing Translational Sciences (NCATS))
